Bioassay records as filed in PubChem.
TDP1 cell CPT = qHTS for Inhibitors of human tyrosyl-DNA phosphodiesterase 1 (TDP1): qHTS in cells in presence of CPT; actives 12% (n = 420,000); chicken DT40 Tdp1-/-;hTDP1 cells + 20 nM CPT, ATP luminescence, 48 h; Potency, µM (highest dose often 46.2 µM), inactives show at the top dose activity change, negative = growth inhibition, hits mostly inhibitors; further: potency means the concentration at half of the fitted maximal effect; on the % scale 0 is the no-effect control and ±100 the full control effect; nearly all actives have a fitted effect of over 55% in size
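Cell growth measured by CellTiter-Glo luminescence after a minimum 48 h, 37 C compound exposure with 20 nM CPT in Tdp1-knockout DT40 cells stably expressing hTDP1, seeded 400/well; qHTS titration format.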
TGFb inhibitor = qHTS for Inhibitors of TGF-b; HepG2 CAGA-GFP TGF-b/SMAD3 reporter, GFP fluorescence, 18 h; TGF-beta stimulated, 500 pg/mL final; Potency, µM (titrated, usually from 46.1 µM), inactives show at the highest dose activity, negative = inhibition, actives largely listed as inhibitors; actives 1.2% (n = 410,000); AID 588855, 2011; further: potency means the concentration at half of the fitted maximal effect; on the % scale 0 is the no-effect control and ±100 the full control effect; nearly all actives have a fitted effect of over 65% in size
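GFP signal (ex488/em500-530) from TGF-beta-stimulated HEPG2 CAGA-GFP cells, 500 pg/mL final, 18 h at 37 degrees C in DMEM plus 1% FBS, normalized to unstimulated and DMSO-stimulated controls.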
IL1B secr inh = qHTS for Inhibitors of Inflammasome Signaling: IL-1-beta AlphaLISA Primary Screen. THP-1 LPS/ATP IL-1B secretion, AlphaLISA, 16 h; stronger effect = lower value. activity change, % at 57.5 µM. actives 4.7% (n = 360,000); in the data active means activity change below about -50%; inconclusive means mostly about -30% to -49%; further: on the % scale 0 is the no-effect control and ±100 the full control effect
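Secreted IL-1B measured by AlphaLISA bead assay after 16 h compound exposure of THP-1 cells; compounds (final up to 57.5 uM) added 1 h before LPS (250 ng/mL) and ATP (1.25 mM) stimulation; lower signal means less secretion.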
TDP1 cell noCPT = qHTS for Inhibitors of human tyrosyl-DNA phosphodiesterase 1 (TDP1): qHTS in cells in absence of CPT; AID 686978, 2013; DT40 Tdp1-/- hTDP1 cells, no CPT, ATP luminescence, 48 h; actives 15% (n = 420,000); Potency, µM (highest dose often 46.2 µM), without a hit: at the top dose activity change, negative = growth inhibition, usual class: inhibitors; further: potency means the concentration at half of the fitted maximal effect; on the % scale 0 is the no-effect control and ±100 the full control effect; nearly all actives have a fitted effect of over 55% in size
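Readout: luminescence from CellTiter-Glo after 30 min in the dark at RT. Cells: DT40 Tdp1-/- with stable hTDP1, 400/well. Exposure: compounds alone, ≥48 hr, 37 °C.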
HepG2 viability = qHTS for Inhibitors of TGF-b: Cytotox Counterscreen | HepG2 CAGA-GFP viability, ATP luminescence, 18 h | Potency, µM (highest dose often 46.1 µM), without a hit: at the top dose activity change, negative = cytotoxicity, most hits filed as cytotoxic | actives 0.76% (n = 410,000); further: potency means the concentration at half of the fitted maximal effect
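HepG2 CAGA-GFP cells (1000/well, DMEM with 1% FBS) received compound, then TGF-beta at 500 pg/mL final, and were incubated 18 hours at 37 degrees C. Viability was read by CellTiter-Glo luminescence. Media-only wells were set as complete cell-killing and DMSO as no toxicity.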
ASM inhibitor = Inhibitors of Secretory Acid Sphingomyelinase (S-ASM): qHTS; placental ASM, HMU-PC fluorogenic substrate, 60 min; actives 0.006% (n = 340,000); Sphingomyelin phosphodiesterase (Homo sapiens), P17405; AID 504937, 2011; Potency, µM (highest dose often 57.5 µM), for inactives: top-dose activity change, negative = inhibition, actives largely listed as inhibitors; further: potency means the concentration at half of the fitted maximal effect
Target sequence (P17405 47-631 limits assumed): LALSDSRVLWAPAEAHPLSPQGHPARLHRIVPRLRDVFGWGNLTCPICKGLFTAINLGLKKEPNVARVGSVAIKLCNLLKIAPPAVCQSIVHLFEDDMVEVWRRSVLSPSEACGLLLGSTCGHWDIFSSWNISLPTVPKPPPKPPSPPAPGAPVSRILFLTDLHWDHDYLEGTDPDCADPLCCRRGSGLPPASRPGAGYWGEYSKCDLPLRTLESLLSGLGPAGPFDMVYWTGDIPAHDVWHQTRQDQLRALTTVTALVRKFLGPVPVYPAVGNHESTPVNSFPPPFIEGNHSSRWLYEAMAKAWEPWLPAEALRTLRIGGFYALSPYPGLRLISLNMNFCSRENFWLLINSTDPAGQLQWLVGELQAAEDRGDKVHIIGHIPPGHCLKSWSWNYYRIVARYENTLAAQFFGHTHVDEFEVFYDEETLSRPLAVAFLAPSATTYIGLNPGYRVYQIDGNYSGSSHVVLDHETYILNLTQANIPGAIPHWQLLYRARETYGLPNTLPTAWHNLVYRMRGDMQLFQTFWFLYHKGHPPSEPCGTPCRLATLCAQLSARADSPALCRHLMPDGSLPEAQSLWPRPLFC
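Fluorescence read-out (Ex 386 nm, Em 447 nm) after stopping the reaction at pH 10. Enzyme: ASM from human placenta; substrate HMU-PC0, 9 uM final; 60 min, 37 °C. Compound preincubation 10 min, ambient temperature.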
* hit, by the source's call; ? = inconclusive; · = not tested or not shown. Rows were chosen to be rich in hits. Some 19% of all compounds tested hit in one or more screens of this group. Unless noted, the call rests on the fitted dose curve; in most records, active means well fitted curve in the direction sought with a large enough effect; inconclusive means small, poorly fitted or top-dose-only effect, or another doubt; inactive means no such curve, though single readings can be large; an effect the other way counts as inactive or inconclusive.

SMILES	TDP1 cell CPT	TGFb inhibitor	IL1B secr inh	TDP1 cell noCPT	HepG2 viability	ASM inhibitor
CCOC(=O)N(C)c1c(CC)nc2c(OCc3ccc(Cl)cc3)cccn12	21µM*	-18%	-27	15µM*	-21%	·
COc1ccc(/C=C(/NC(=O)c2ccccc2)c2nc3ccccc3[nH]2)cc1OC	?	1%	33	?	-1%	0%
CCc1cc(=O)[nH]c(SCc2nc(-c3ccccc3)no2)n1	?	?	·	?	-20%	·
Oc1ccccc1/C=N/Nc1ccnc(SCc2ccccc2)n1	0.065µM*	-3%	35	0.082µM*	-18%	37%
COc1cc(NC(=O)c2cccs2)ccc1NC(=O)c1cc2ccccc2o1	?	0%	-13	12µM*	-4%	113%
CCc1cnc2c(c1SCC(=O)N1CCCCC1)c(=O)n(C)c(=O)n2C	?	1%	·	?	-6%	·
COc1ccc(OC)c(NC(=O)C2CCCN2C(=O)C2CCC(C)CC2)c1 (stereo not drawn)	?	-16%	55	13µM*	-36%	0%
COc1ccc(-c2ccc3c(c2)c(C#Cc2ccsc2)c(-c2cc(OC)cc(OC)c2)n3C)cc1	0%	-2%	21	?	-39%	199%
CCCNCC(=O)Nc1sc2c(c1C(=O)Nc1c(C)n(C)n(-c3ccccc3)c1=O)CCCC2	-11%	-1%	-7	-21%	-11%	·
Cc1ccc(N(CCCCN2C(=O)c3ccccc3C2=O)C(=O)c2cccc([N+](=O)[O-])c2)cc1	?	-14%	-29	16µM*	-11%	-6%
O=C(C1CCCN(S(=O)(=O)c2cccc3nsnc23)C1)N1CCc2ccccc21 (stereo not drawn)	?	?	0	23µM*	-33%	-8%
Cc1cc(Cl)ccc1NS(=O)(=O)c1ccc2c(c1)CCN2S(C)(=O)=O	?	?	·	21µM*	-1%	·
COCCNC(=S)N/N=C(\C)c1ccc(-n2ccnc2)cc1	4.5µM*	?	74	3.5µM*	-22%	6%
CC(=O)Nc1ccc2sn(-c3ccccc3)c(=O)c2c1	2.1µM*	?	-102*	2.1µM*	-57%	·
CCc1nc2c(OCc3cc(Cl)cc(Cl)c3)cccn2c1N(C=O)Cc1ccc(OC)cc1	23µM*	?	-79*	?	-35%	·
CCOc1ccc2nc(NS(=O)(=O)Cc3ccccc3)sc2c1	3.3µM*	-19%	36	4.6µM*	-12%	-5%
CCCOc1ccc(-c2c(C(=O)N/N=C/C3CCCCC3)nnn2-c2nonc2N)cc1	26µM*	-25%	8	12µM*	-9%	2%
Cc1cc(C)c(S(=O)(=O)N2CCN(Cc3nc4ccc(C)cc4o3)CC2)c(C)c1	?	?	·	?	-23%	·
CC(C)N(Cc1nccn1C)C(=O)c1ccc2oc(Cc3ccccc3)nc2c1	21µM*	0%	25	?	5%	-2%
O=C(CCl)Nc1cccc(Oc2ccccc2)c1	3.3µM*	8.9µM*	-106*	2.9µM*	-92%	7%
COC(=O)Cn1c(=NC(=O)CCS(=O)(=O)c2ccccc2)sc2c(OC)ccc(OC)c21	21µM*	-18%	-1	?	-5%	0%
CCNc1ncc2nc(-c3ccc(Cl)cc3)c(=O)n(-c3ccccc3)c2n1	-4%	·	·	-7%	·	·
CCn1c(=O)c2sccc2n(CC(=O)NC2CCCCC2)c1=O	-12%	23%	25	-13%	12%	0%
COc1ccc(/C=C/C(=O)c2ccccc2)c(OC)c1	-22%	?	0	-19%	-40%	80%
CNc1cccc(-c2cccc(O)c2)n1	4%	19%	-19	-8%	-7%	·
SMILES	TDP1 cell CPT	TGFb inhibitor	IL1B secr inh	TDP1 cell noCPT	HepG2 viability	ASM inhibitor
COc1ccc(-c2cc(-c3ccc(OC)cc3)c(C#N)c(SC)n2)cc1	-27%	-7%	-2	-28%	-20%	82%
O=C1c2[nH]nc(-c3ccccc3O)c2C(c2ccc(Cl)cc2)N1CCc1ccccc1 (stereo not drawn)	21µM*	20µM*	·	16µM*	-91%	·
COc1ccc(CN2CCCC(CO)(Cc3ccc(F)cc3)C2)c(OC)c1OC (stereo not drawn)	15µM*	-3%	-16	?	-44%	6%
O=C(NCC(c1ccco1)S(=O)(=O)c1cccs1)c1ccc(F)c(F)c1 (stereo not drawn)	13µM*	-12%	·	16µM*	-14%	·
CC(=O)N1CC[n+]2c(-c3ccc(Cl)cc3)csc21	26µM*	-23%	-2	23µM*	-2%	16%
Cc1cc2c(cc1S(=O)(=O)N(CCN(C)C)Cc1ccccc1)OCC(=O)N2	13µM*	0%	·	?	-13%	·
Fc1cccc(Cl)c1CN1CCN(c2nc3ccccc3s2)CC1	6%	-15%	?	-28%	-7%	-2%
O=c1c(O)c(-c2ccc(O)cc2)oc2cc(O)cc(O)c12	?	-2%	28	?	-24%	-13%
